In the library only some 3.4% were active in any assay of this set; here they are far more common.
TEAD-YAP block: TEAD-YAP interaction inhibition, primary screen, TEAD-YAP interaction inhibitor project, luminescence, HEK-TIYL cells | TEAD-Gal4/YAP UAS-luciferase luminescence | inhibition, % at 9.12 µM | hit rate 1.4% among 640,000 | AID 1259422, 2018; in the data active = inhibition above about 32%
GPR151 ag: activators of human GPR151, primary screen, cell-based, PathHunter beta-arrestin, luminescence; G-protein coupled receptor 151 (Homo sapiens), Q8TDV0; PathHunter beta-arrestin GPR151 cells; activation, % at 11.2 µM; hit rate 1% among 650,000; in the data active = activation above about 4.9%
MITF inh: MITF inhibitors, primary screen, biochemical, AlphaScreen, human; Microphthalmia-associated transcription factor (Homo sapiens), O75030; AlphaScreen MITF homodimerization, bead proximity signal; inhibition, % at 2.6 µM; hit rate 0.91% among 650,000; AID 1259374, 2018; in the data active = inhibition above about 50%
Target sequence (O75030 whole entry, looked up): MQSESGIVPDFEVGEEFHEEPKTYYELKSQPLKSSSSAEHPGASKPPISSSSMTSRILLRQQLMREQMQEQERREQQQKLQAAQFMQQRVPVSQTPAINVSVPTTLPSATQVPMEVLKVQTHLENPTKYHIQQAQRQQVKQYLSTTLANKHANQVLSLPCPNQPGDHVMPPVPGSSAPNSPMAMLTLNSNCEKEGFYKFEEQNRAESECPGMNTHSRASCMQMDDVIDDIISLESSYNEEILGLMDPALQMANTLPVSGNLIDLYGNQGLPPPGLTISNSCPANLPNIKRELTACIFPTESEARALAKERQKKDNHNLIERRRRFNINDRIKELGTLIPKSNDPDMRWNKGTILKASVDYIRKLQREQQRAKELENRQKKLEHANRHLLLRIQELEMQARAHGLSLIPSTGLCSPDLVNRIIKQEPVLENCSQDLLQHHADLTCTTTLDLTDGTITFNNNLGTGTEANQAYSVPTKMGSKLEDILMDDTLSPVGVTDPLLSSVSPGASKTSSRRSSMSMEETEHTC
FBW7 act: FBW7 E3 ligase activators, primary screen, biochemical, AlphaScreen, human; F-box/WD repeat-containing protein 7 (Homo sapiens), Q969H0; AID 1259310, 2017; normalized activity (activation), % at 26.1 µM; hit rate 0.13% among 650,000; AlphaScreen FBW7–phospho-cyclin E peptide binding, activator screen; in the data active = normalized activity above about 1.9%;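 also: purified mutant Fbw7 with reduced substrate affinity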
MITF confirm: MITF inhibitors, retest of hits, confirmation, biochemical, AlphaScreen, triplicate. shares compounds with MITF inh. AlphaScreen MITF homodimerization, biotin/His-MITF beads. inhibition, % at 2.6 µM. hit rate 16% among 4,700. AID 1259372, 2018;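 active = inhibition above a cutoff derived from the DMSO control wells, cut at about 28% in these data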;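 also: inhibitors lower the bead chemiluminescence by keeping MITF from dimerizing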
AlphaScreen DR: AlphaScreen optical interference compounds, dose response, counter-screen, biochemical, HTS. shares compounds with MITF inh. AlphaScreen optical interference counterscreen, cell-free. IC50, µM. hit rate 6% among 480; call rule not given here
AlphaScreen intf2: AlphaScreen optical interference compounds, counter-screen for MITF inhibitor project, biochemical, triplicate | shares compounds with MITF inh | LysRS AlphaScreen counterscreen, signal interference | inhibition, % at 2.6 µM | hit rate 7.6% among 4,700 | AID 1259376, 2018;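 active = inhibition above a cutoff derived from the DMSO control wells, cut at about 30% in these data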
Large screens that a line does not name were inactive (follow-up assays come after a bar, where shown); ! = not active in a repeat.

COCc1ccc(O)c2ncccc12	TEAD-YAP block 90.8, MITF inh 91.0 | MITF confirm 108.7 | AlphaScreen intf2 100.6
Cc1cccc(C)c1NC(=O)CNCCN1CCOCC1	MITF inh 92.3 | MITF confirm inactive | AlphaScreen intf2 inactive
COC(=O)CSc1nc(N)c(C#N)c(-c2ccco2)c1C#N	none
CCc1nnc2sc(-c3ccc(NC(=O)C(C)(C)C)cc3)nn12	MITF inh 54 | MITF confirm inactive | AlphaScreen intf2 inactive
CCCOc1ccc(-c2ccc(-c3noc(-c4ccc(-c5ccc(OCCC)cc5)cc4)n3)cc2)cc1	none
COc1cc(Nc2c(-c3ccc4c(c3)OCC(=O)N4)c(=O)c2=O)cc(OC)c1	none
CCCCOc1cccc(OCCCN2CCN(C)CC2)c1	none
COc1ccccc1NC(=O)N1CCN(c2ccc(Nc3ccccn3)nn2)CC1	none
O=C(NC1CCCCCCC1)c1ccc(N2CC3CC(C2)c2cccc(=O)n2C3)c(NS(=O)(=O)c2ccc(Cl)cc2)c1 (stereo not given)	none
COC(=O)c1oc2ccc(OC)cc2c1N	none
CC1CCC(N2CCN(Cc3cccc(Cl)c3)CC2)CC1 (stereo not given)	MITF inh 63.5 | MITF confirm inactive | AlphaScreen intf2 inactive
C=CCNc1nc(-c2ccc(O)cc2)cs1	MITF inh 70 | MITF confirm inactive | AlphaScreen intf2 inactive
COc1ccc(CN2CCN(CCOc3ccccc3)CC2)c(OC)c1OC	MITF inh 71.5 | MITF confirm inactive | AlphaScreen intf2 inactive
CCOc1cc(C2NC(=O)NC(C)=C2C(=O)OC)cc(I)c1O (stereo not given)	none
O=C(c1cnn(-c2ccccc2)n1)N1CCC(Cn2cnc3ccccc32)CC1	MITF inh 58 | MITF confirm inactive | AlphaScreen intf2 inactive
COc1cccc(CN2CCN(C3CCC(C)CC3)CC2)c1OC (stereo not given)	MITF inh 70 | MITF confirm inactive | AlphaScreen intf2 inactive
Cc1ccnc2nc(C(=O)OCC(=O)Nc3cccc(C#N)c3)nn12	none
O=C(COc1cccc(C(F)(F)F)c1)Nc1ncc(Cc2ccccc2Cl)s1	none
CN1C(=O)[C@H]2CN(C(=O)NC3CCCCC3)CCN2C(=O)[C@@H]1Cc1ccccc1	MITF inh 74 | MITF confirm 69 | AlphaScreen DR inactive | AlphaScreen intf2 inactive
COc1ccc(S(=O)(=O)N(C)c2ccc(C(=O)NCc3ccccc3OC)cc2)cc1	none
COc1cccc(Nc2nc(-c3ccccc3Cl)nc3ccccc23)c1	MITF inh 52.3 | MITF confirm inactive | AlphaScreen intf2 inactive
O=C(Nc1ccc(F)cc1F)C1CCCN(c2nnc(N3CCCC3=O)s2)C1 (stereo not given)	none
O=[N+]([O-])c1ccc(Nc2nc(-c3ccncc3)cs2)cc1	MITF inh 51 | MITF confirm inactive | AlphaScreen intf2 inactive
O=C1CCCN1c1cccc(NS(=O)(=O)c2cccc3ccccc23)c1	MITF inh 51 | MITF confirm inactive | AlphaScreen intf2 inactive
CCOC(=O)c1sc2nc(CC(=O)OC)nc(Nc3cccc(Cl)c3)c2c1C	none
CCN1CCN(Cc2coc3ccccc3c2=O)CC1	MITF inh 82 | MITF confirm 42 | AlphaScreen DR inactive | AlphaScreen intf2 inactive
COc1cccc(-n2c(SCC(=O)Nc3ccccc3OC)nnc2-c2cccnc2)c1	none
O=C(NCCN1CCOCC1)c1cccc(-c2ccccc2)c1	MITF inh 75.5 | MITF confirm inactive | AlphaScreen intf2 inactive
O=C1c2sc3nc4c(c(=O)n3c2C(=O)N1c1cccc(Cl)c1Cl)CCC4	none
COc1ccc(C2C3(C#N)C(N)=NC(OC)(OC)C23C#N)cc1 (stereo not given)	MITF inh 74 | MITF confirm inactive | AlphaScreen intf2 inactive
COCCn1c(C)cc(C(=O)COC(=O)c2cccnc2SC)c1C	none
CCc1ccc(C(=O)NC(C(=O)NCC2CCCO2)C(C)C)cc1 (stereo not given)	MITF inh 67.4 | MITF confirm inactive | AlphaScreen intf2 inactive
CC(C)Nc1nc(-c2ccc(Cl)cc2)c(S(C)(=O)=O)cc1C#N	MITF inh 58 | MITF confirm inactive | AlphaScreen intf2 inactive
O=C(C1CCCC1)N1CCC(c2nc3c(nnn3Cc3ccccc3)c(=O)[nH]2)CC1	none
COc1cccc(-c2noc(C3CCCN(C(=O)Nc4ccc(C(F)(F)F)cc4)C3)n2)c1 (stereo not given)	none
COc1ccccc1CN1CCN(C/C=C/c2ccccc2)CC1	MITF inh 68.8 | MITF confirm inactive | AlphaScreen intf2 inactive
CCC(C)NCCCCOc1ccc(C)cc1[N+](=O)[O-] (stereo not given)	MITF inh 70 | MITF confirm inactive | AlphaScreen intf2 inactive
Cc1ccc(C(=O)Nc2ccc(F)cc2)cc1S(=O)(=O)N1CCCCCC1	none
CC(C)N(C(=O)COC(=O)c1ccc(NS(=O)(=O)/C=C/c2ccccc2)cc1)C(C)C	none
CSc1ccc(CN2CCN(C(=O)C(c3ccccc3)c3ccccc3)CC2)cc1	MITF inh 53 | MITF confirm inactive | AlphaScreen intf2 inactive
O=C(NCC1CCCO1)c1ccc2c(=O)n(-c3ccccc3F)c(=S)[nH]c2c1 (stereo not given)	none
Cc1ccc(S(=O)(=O)Oc2ccccc2/C=N/N=C(N)N)cc1	none
O=C(NCc1cccnc1)/C(=C/c1ccc(-c2cccc([N+](=O)[O-])c2)o1)S(=O)(=O)c1ccccc1	none
CCN(CC)CC(O)CN1CCN(C(=O)c2ccccc2)CC1 (stereo not given)	MITF inh 52 | MITF confirm inactive | AlphaScreen intf2 inactive
CCCCNC(=O)n1ccc(C(=O)Nc2ccc(C)cc2C)n1	none
CCC12c3ccccc3C(c3ccccc31)C1C(=O)NC(=O)C12 (stereo not given)	MITF inh 71 | MITF confirm 63 | AlphaScreen DR inactive | AlphaScreen intf2 inactive
COCCCNCCCCOc1ccc(OCc2ccccc2)cc1	MITF inh 53 | MITF confirm inactive | AlphaScreen intf2 inactive
CCOc1cc(/C=N\NC(=O)c2ccccc2N)ccc1OCc1ccc([N+](=O)[O-])cc1	none
CCSc1nc2sccn2c(=O)c1C(=O)NC1CC1	none
